Data on four compounds can be found in PubChem BioAssay.

Structures are written as SMILES. Results filed as inconclusive are left out. The source made the active and inactive calls. Unless noted, no rule for the calls is given here.

A short description of experiment [1]: yeast TOR pathway RPL19A-GFP modulators, primary screen, cell-based, S. cerevisiae, multiplex flow cytometry (AID 1862; in the data active = percent of DMSO control GFP below about 86%;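 also: lower values mimic rapamycin by blocking the RPL19A rise seen in DMSO cells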). The settings on record: S. cerevisiae RPL19A-GFP strain, flow cytometry fluorescence, 3 h; at 10 µM; stronger effect = lower value.
A short description of experiment [2]: modulators of CIT2-GFP expression in yeast, primary screen, S. cerevisiae, GFP fusion, multiplex flow cytometry (AID 1870;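 active = percent response above a set limit, the screen-wide mean plus 3 SD, cut at about 130% in these data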;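 also: barcoded CIT2-GFP strain pooled with four other GFP strains with rapamycin as positive control; median GFP fluorescence per well over plate mean of DMSO wells so 100% = DMSO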). The note with it: 3 h, at 10 µM, stronger effect = higher value.
Experiment [3] is described as follows: modulators of LAP4-GFP expression in yeast, primary screen, S. cerevisiae, multiplex flow cytometry (AID 1873;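 active = GFP signal, as percent of the solvent control, above the screen mean plus 3 SD, about 149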). The settings on record: 3 h, at 10 µM, stronger effect = higher value. A general note: Flow cytometry measures light scatter and fluorescence of single cells or particles in a stream.
Experiment [4] is described as follows: inhibitors of CD8+ T cell-vesicle binding, pilot screen, LFA-1/ICAM-1 modulator project, MLPCN validation set, flow cytometry (AID 2523;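 active = response below a set limit, under 55% cells CD8-positive and vesicle-bound, and CD8 cells' 90th-percentile brightness under 279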;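 as to vesicle binding response: mean PE anti-B7-1 fluorescence of CD8+ cells relative to row control; 100% = QL9-loaded vesicles with DMSO vehicle in the same plate row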). The note with it: 2C mouse CD8+ T cells, at 7 µM, stronger effect = lower value; double positive events: measured here: CD8+/vesicle+ event percentage.
In experiment [5] the target is Integrin beta-1 (Homo sapiens) + Integrin alpha-4 (Homo sapiens) (UniProt P13612+P05556). The experiment can be described thus: inhibition of HUTS-21 binding to VLA-4, pilot screen, VLA-4 allosteric modulator project, U937 cells, HUTS-21 mAb, flow cytometry, validation set (AID 2674;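 active = inhibition above 50%, about 3 SD of the validation set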;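 also: antibody binding induced by the VLA-4 ligand LDV present at three times its Kd; 0% = LDV ligand with antibody and no compound and 100% = antibody without LDV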). The settings on record: HUTS-21 LIBS mAb binding, at 6.7 µM, stronger effect = higher value.
For experiment [6], the target named is Beta-adrenergic receptor kinase 1 (Homo sapiens) (UniProt P25098). The experiment can be described thus: GRK2 binders displacing RNA aptamer, biochemical, validation, human GRK2, bead flow cytometry (AID 488806;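 active = aptamer binding inhibition above 30%, about 3 SD of noise from non-fluorescent compounds; inactive = inhibition at or below 30%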). The note with it: bead-bound GRK2, FAM-aptamer displacement, at 10 µM, stronger effect = higher value.
Sequence of Beta-adrenergic receptor kinase 1 (Homo sapiens) (P25098 whole entry, looked up): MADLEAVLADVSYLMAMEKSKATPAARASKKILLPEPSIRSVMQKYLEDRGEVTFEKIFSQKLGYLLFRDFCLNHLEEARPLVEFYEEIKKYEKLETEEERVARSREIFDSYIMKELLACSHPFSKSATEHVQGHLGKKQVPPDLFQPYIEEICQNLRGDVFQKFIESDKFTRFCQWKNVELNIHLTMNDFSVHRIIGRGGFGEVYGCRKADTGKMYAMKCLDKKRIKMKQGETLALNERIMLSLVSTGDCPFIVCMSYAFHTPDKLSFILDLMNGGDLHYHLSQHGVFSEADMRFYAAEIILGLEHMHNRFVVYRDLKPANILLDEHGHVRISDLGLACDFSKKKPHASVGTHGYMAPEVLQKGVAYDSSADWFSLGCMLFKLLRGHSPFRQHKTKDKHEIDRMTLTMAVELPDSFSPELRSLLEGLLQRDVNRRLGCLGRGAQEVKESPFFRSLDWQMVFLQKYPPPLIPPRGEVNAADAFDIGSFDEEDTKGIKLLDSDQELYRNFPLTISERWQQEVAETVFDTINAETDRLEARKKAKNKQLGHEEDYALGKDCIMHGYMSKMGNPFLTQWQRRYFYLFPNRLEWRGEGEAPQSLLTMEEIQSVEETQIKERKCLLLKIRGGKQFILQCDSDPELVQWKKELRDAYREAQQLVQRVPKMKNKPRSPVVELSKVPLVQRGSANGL
Experiment [7] concerns the target Beta-2 adrenergic receptor (Homo sapiens) (UniProt P07550). The experiment can be described thus: beta2AR agonists driving receptor internalization, pilot screen, cell-based, FAP fluorogen, flow cytometry, validation set (AID 504459;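 active = percent response above 42, roughly 3 SD of non-fluorescent test compounds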;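 also: agonist-driven loss of surface beta2AR via internalization measured by FAP dye flow cytometry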). The settings on record: Am2.2-beta2AR cells, FAP surface receptor flow cytometry; at 10 µM; stronger effect = higher value.
Experiment [8] addresses AP-2 complex subunit beta (Homo sapiens) (UniProt P63010). Put plainly: inhibitors of arrestin peptide binding to AP2, pilot screen, biochemical, validation set, GST-AP2 beads, flow cytometry (AID 504541;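 active = inhibition above 54%, about 3 SD of non-fluorescent compounds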;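 also: AP2 carries R879A mutation and is captured from E. coli lysate; bead-bound FITC arrestin peptide fluorescence measuring arrestin peptide binding to AP2; 0% = DMSO wells and 100% = excess unlabeled arrestin peptide control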). The note with it: FITC arrestin peptide, at 10 µM, stronger effect = higher value.
The nature of experiment [9]: yeast V-ATPase proton transport modulators, S. cerevisiae, pHLuorin, HTS validation (AID 504600; in the data active = response above about 15%;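 also: plate controls were DMSO for no effect and reference compound for full effect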). The note with it: S. cerevisiae pHLuorin cytosolic pH, at 10 µM, stronger effect = higher value.
Experiment [10] deals with anti-desmoglein-3 scFv antibody binding to human DSG3. The experiment can be described thus: inhibitors of anti-DSG3 scFv binding to DSG3, pilot screen, biochemical, validation compound set, bead-based, flow cytometry (AID 588368;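 active = binding below the plate cutoff, the plate median minus 3 SD, with a reading above zero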;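 also: signal is the median channel fluorescence of bead-bound GFP antibody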). The note with it: Protein G beads, DSG3-Fc, scFv-GFP binding, at 10 µM, stronger effect = lower value.
The subject of experiment [11] is Botulinum neurotoxin type F light chain protease (Clostridium botulinum). Put plainly: Botulinum neurotoxin type F light chain protease inhibition, multiplex microsphere flow cytometry, validation set (AID 588459). The settings on record: multiplex microsphere protease substrate cleavage assay, at 10 µM, stronger effect = higher value.
Experiment [12] concerns the target Botulinum neurotoxin type A (Clostridium botulinum) (UniProt P0DPI0). Put plainly: BoNT/A light chain protease inhibitors, biochemical, multiplex microsphere flow cytometry, validation set (AID 588460). The note with it: at 10 µM, stronger effect = higher value.
Experiment [13] concerns the target Lethal factor (Bacillus anthracis) (UniProt P15917). Put plainly: Lethal factor protease inhibitors, Bacillus anthracis, multiplex microsphere cleavage assay, validation set (AID 588461). The note with it: flow cytometry, at 10 µM, stronger effect = higher value.
A short description of experiment [14]: inhibitors of fungal efflux pumps CDR1, CDR2, MDR1, pilot screen, validation compound set, multiplex, phenotypic (AID 588506;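 active = efflux inhibition above 0.42, the validation set average plus 4 SD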;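 also: Nile Red retained in cells so higher fluorescence means more efflux inhibition; 0 = negative control wells and 1 = enniatin B 25 µM full block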). The settings on record: S. cerevisiae pump-expressing triplex, Nile Red efflux flow cytometry; at 10 µM; stronger effect = higher value.
For experiment [15], the target named is ATP-binding cassette sub-family B member 6 (Homo sapiens) (UniProt Q9NP58). The experiment can be described thus: ABCB6 transporter inhibitors, pilot screen, K562-ABCB6 cells, flow cytometry, validation set (AID 588550;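 active = inhibition above the screen-wide mean plus 3 SD, about 51%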;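 also: 0% = DMSO wells and 100% = benzethonium chloride 70 µM positive control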). The settings on record: K562-ABCB6 porphyrin accumulation, 1 h, at 10 µM, stronger effect = higher value.
Sequence of ATP-binding cassette sub-family B member 6 (Homo sapiens) (Q9NP58 whole entry, looked up): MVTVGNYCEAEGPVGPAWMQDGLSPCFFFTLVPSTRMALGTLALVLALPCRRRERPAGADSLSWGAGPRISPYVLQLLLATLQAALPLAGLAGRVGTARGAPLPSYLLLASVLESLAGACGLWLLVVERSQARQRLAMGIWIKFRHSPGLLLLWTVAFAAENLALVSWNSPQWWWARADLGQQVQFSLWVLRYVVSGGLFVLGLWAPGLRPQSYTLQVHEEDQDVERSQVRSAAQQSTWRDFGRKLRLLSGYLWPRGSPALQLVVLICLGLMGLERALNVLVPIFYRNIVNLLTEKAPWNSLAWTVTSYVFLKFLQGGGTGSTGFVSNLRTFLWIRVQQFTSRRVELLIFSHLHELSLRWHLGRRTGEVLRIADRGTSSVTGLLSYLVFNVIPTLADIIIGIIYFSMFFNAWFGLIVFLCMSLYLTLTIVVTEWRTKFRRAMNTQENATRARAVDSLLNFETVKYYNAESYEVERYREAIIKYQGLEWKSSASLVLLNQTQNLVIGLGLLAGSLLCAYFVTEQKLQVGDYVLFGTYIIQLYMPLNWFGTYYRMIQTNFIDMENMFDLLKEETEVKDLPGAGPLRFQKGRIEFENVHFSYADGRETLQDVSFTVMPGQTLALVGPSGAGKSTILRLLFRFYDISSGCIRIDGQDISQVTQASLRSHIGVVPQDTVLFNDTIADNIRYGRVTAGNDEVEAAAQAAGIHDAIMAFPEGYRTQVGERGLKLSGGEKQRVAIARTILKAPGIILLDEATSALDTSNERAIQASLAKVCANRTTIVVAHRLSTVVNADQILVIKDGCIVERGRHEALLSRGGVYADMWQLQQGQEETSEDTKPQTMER
Experiment [16] is described as follows: promoters of myeloid differentiation in arrested cells, primary screen, cell-based, GFP/MAC1 double positive, flow cytometry, validation set (AID 588685;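 active = differentiation response of at least 50%, scaled between solvent and reference control, from cells with both markers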;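 also: compound exposure lasts four days before antibody staining and flow analysis; 0% = DMSO wells and 100% = 5 µM fulvestrant positive control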). The settings on record: ER-HoxA9 marrow cells, stronger effect = higher value.
Experiment [17] can be described thus: superoxide lowering in aged yeast cells, pilot screen, validation compound set (AID 2706;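 active = superoxide response below 65% of plate, a cut near 3 SD across the whole screen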;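 also: yeast exposed to compound for one week at 30 degrees C before staining; 100% = mean of all compound wells on the same plate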). The note with it: S. cerevisiae aging, superoxide DHE fluorescence; at 10 µM; stronger effect = lower value.

Sequence of Beta-2 adrenergic receptor (Homo sapiens) (P07550 whole entry, looked up): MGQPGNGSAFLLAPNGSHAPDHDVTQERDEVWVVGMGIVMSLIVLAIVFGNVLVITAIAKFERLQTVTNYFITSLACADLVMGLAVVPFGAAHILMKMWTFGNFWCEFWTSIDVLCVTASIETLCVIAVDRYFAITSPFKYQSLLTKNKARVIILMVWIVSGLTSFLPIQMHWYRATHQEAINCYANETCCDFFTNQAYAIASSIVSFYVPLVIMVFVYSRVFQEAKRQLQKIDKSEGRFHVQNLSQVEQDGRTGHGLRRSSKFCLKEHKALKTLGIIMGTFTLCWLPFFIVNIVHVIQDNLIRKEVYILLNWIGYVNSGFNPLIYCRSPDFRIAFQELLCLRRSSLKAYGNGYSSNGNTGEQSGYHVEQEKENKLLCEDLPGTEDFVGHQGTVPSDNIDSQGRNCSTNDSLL
Sequence of Botulinum neurotoxin type A (Clostridium botulinum) (P0DPI0 whole entry, looked up): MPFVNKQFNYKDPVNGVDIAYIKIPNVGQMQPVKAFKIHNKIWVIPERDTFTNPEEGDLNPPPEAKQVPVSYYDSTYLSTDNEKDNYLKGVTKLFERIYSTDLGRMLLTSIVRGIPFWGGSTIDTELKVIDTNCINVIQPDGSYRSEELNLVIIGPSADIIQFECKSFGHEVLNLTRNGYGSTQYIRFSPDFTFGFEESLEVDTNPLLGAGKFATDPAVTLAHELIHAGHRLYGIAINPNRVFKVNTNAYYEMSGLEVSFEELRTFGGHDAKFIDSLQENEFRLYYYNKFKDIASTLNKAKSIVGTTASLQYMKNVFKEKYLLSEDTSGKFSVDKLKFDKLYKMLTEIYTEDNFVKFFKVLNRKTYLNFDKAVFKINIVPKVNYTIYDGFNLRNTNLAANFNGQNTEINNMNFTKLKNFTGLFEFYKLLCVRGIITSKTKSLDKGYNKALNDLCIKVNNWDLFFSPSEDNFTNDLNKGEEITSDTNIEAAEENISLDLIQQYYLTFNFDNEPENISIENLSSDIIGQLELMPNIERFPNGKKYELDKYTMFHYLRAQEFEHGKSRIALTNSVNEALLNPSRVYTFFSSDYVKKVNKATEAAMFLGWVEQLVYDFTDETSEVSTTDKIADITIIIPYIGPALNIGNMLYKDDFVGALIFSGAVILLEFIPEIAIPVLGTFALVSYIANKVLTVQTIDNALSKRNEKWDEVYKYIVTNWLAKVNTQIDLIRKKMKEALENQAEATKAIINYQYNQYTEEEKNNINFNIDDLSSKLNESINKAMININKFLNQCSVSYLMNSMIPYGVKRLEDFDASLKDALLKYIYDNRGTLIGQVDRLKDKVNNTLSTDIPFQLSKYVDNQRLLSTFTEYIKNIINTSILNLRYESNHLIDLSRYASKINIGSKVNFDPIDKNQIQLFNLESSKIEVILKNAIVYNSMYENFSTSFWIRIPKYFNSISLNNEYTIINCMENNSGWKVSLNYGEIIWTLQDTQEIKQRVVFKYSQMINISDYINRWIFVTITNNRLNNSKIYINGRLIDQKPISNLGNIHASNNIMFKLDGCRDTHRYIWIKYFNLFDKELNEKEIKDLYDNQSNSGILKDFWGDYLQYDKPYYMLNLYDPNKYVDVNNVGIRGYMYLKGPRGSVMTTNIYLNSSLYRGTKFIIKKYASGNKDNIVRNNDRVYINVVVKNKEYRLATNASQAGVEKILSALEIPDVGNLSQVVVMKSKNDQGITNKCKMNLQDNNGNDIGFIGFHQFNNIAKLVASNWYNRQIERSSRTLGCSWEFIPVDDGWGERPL
Sequence of AP-2 complex subunit beta (Homo sapiens) (P63010 whole entry, looked up, one chain of several): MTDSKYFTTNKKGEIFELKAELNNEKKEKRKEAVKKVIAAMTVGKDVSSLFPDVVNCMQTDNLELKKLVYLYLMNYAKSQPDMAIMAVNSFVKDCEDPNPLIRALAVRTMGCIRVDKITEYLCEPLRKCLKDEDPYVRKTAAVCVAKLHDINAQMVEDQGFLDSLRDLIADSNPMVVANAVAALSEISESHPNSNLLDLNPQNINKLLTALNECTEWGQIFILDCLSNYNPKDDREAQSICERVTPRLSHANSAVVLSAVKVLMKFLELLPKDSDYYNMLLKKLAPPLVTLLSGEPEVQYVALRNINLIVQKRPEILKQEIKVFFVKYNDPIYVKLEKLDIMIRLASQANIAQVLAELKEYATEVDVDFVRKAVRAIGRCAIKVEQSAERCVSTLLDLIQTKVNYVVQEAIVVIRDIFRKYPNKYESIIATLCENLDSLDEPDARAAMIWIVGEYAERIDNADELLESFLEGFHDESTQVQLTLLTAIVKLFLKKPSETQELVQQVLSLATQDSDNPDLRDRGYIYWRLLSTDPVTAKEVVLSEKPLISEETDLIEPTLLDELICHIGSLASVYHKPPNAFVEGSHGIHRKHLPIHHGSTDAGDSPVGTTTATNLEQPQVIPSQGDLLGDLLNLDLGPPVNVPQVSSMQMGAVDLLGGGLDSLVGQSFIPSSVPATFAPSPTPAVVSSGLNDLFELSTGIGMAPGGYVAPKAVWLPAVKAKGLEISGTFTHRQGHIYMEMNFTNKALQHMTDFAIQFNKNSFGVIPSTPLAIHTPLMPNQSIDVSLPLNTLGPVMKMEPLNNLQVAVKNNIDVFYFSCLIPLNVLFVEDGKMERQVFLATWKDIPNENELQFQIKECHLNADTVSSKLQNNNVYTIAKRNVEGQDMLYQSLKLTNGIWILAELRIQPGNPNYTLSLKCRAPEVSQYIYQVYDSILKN
Sequence of Lethal factor (Bacillus anthracis) (P15917 whole entry, looked up): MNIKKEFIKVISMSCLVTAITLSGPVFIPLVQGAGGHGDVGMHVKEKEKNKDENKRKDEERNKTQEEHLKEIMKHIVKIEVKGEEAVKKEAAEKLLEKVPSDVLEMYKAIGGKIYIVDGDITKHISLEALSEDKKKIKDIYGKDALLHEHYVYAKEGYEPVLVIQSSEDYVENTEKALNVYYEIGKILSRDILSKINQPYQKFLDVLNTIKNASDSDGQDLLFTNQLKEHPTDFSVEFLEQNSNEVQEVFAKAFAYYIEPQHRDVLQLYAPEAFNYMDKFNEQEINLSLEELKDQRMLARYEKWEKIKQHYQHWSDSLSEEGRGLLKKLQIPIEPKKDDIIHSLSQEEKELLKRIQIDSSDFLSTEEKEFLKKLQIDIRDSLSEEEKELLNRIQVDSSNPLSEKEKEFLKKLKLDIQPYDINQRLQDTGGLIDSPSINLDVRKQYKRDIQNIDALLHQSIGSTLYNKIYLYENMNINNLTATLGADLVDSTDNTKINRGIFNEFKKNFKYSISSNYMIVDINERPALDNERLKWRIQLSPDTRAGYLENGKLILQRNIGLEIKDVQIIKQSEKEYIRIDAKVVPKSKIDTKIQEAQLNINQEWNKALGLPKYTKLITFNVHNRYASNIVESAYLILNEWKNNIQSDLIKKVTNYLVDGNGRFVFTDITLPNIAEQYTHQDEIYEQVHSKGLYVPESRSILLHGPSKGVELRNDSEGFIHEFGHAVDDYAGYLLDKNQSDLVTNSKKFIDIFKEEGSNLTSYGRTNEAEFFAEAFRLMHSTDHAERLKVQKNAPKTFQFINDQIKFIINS

On to `COc1ccc(OC)c(C(O)C(C)N)c1` (centres undefined), for which the percent of DMSO control GFP in experiment [1] was 103% (inactive). The percent response of DMSO control in [2] is 95.4% (inactive). For the same compound, the GFP response vs DMSO in [3] is 87.4% (inactive). In experiment [4], the double positive events was determined as 59.9%. In [4], the vesicle binding response was 41.1% (inactive). For the same compound, the inhibition in experiment [5] is 7.85% (inactive); in experiment [8], -0.56% (inactive); in [11], 2.2% (inactive); in experiment [12] it was 1.1% (inactive); in experiment [13], 3.1% (inactive); in [15], 10% (inactive). In experiment [6], the aptamer binding inhibition was 0% (inactive). Besides, the response was -5.54% (inactive) in experiment [7] and 1.5% (inactive) in [9]. In [10], the binding (% of control) is 105% (inactive). In experiment [14], the efflux inhibition (fraction of control) was 0.61 (active). Moreover, in experiment [16], the differentiation response was 24.7% (inactive).

In the case of `CCNC(=S)N(C)CCc1cc2c(c(OC)c1C=C1C(=O)N(C)C(=O)N(C)C1=O)OCO2`, the percent of DMSO control GFP in experiment [1] is 98.1% (inactive). Moreover, the percent response of DMSO control in experiment [2] is 91% (inactive). Also, the GFP response vs DMSO in [3] is 96.4% (inactive). The double positive events in experiment [4] came to 62.5%. For the same compound, in [4], the vesicle binding response was 168% (inactive). In addition, the inhibition was 15.6% (inactive) in experiment [5]; 27.6% (inactive) in [8]; 1.8% (inactive) in [11]; 1.4% (inactive) in experiment [12]; 1.3% (inactive) in experiment [13]; -16% (inactive) in experiment [15]. The superoxide response (% of plate) in [17] was 89.1% (inactive). Also, in [6], the aptamer binding inhibition was 4% (inactive). Moreover, in experiment [9], the response was -7.44% (inactive). In addition, the binding (% of control) in [10] was 100% (inactive). For the same compound, the efflux inhibition (fraction of control) in [14] is -0.16 (inactive). Also, the differentiation response in experiment [16] was 6.26% (inactive).

Regarding `CN1C(=O)CN=C(c2ccc(Cl)cc2)c2cc(Cl)ccc21`, the percent of DMSO control GFP in experiment [1] was 99% (inactive). For the same compound, the percent response of DMSO control in experiment [2] was 95.4% (inactive). For the same compound, in experiment [3], the GFP response vs DMSO was 103% (inactive). This compound also gave a double positive events in experiment [4] of 62.8%. Besides, in [4], the vesicle binding response was 174% (inactive). Also, the inhibition in [5] was 9.92% (inactive); in experiment [8], -0.45% (inactive); in experiment [11], 3.6% (inactive); in experiment [12], 0.8% (inactive); in [13], -3.5% (inactive); in experiment [15], 7% (inactive). Besides, the aptamer binding inhibition in experiment [6] is -1% (inactive). In addition, the response in [7] was -17.9% (inactive); in experiment [9], 4.65% (inactive). Further, the binding (% of control) in experiment [10] was 96.8% (inactive). In experiment [14], the efflux inhibition (fraction of control) was 0.27 (inactive). The differentiation response in [16] is 1.22% (inactive).

As for `COc1ccccc1CN1CCCCC1c1cccnc1` (centres undefined), in [1], the percent of DMSO control GFP was 104% (inactive). Also, the percent response of DMSO control in [2] is 106% (inactive). Besides, the GFP response vs DMSO in [3] was 97.3% (inactive). Besides, in [4], the double positive events was found to be 65.8%. Further, the vesicle binding response in [4] is 217% (inactive). Also, the inhibition in experiment [5] is 4.73% (inactive); in experiment [8], 1.86% (inactive); in [11], 1.4% (inactive); in experiment [12] it was -0.8% (inactive); in experiment [13] it was 4% (inactive); in experiment [15], 6% (inactive). Further, the superoxide response (% of plate) in [17] was 98.9% (inactive). The aptamer binding inhibition in [6] is 6% (inactive). Also, the response in experiment [7] is -6.83% (inactive); in [9], -0.89% (inactive). The binding (% of control) in experiment [10] is 97.1% (inactive). Further, in experiment [14], the efflux inhibition (fraction of control) was -0.17 (inactive). Further, the differentiation response in [16] is 7.09% (inactive).

For orientation: inhibition means the change of the read-out against control, counted positive when it falls.
